Test results as given in PubChem BioAssay AID686978 (National Center for Advancing Translational Sciences (NCATS), 2013).
Screen size: about 420,000 compounds; about 64,000 (15%) were called active. About 27% were inconclusive and are not listed. The list is a sample of the results. Unmarked numbers belong to inactive results. The call rests on the fitted dose curve; in most records, active means well fitted inhibition curve with a large enough effect; inconclusive means small, poorly fitted or top-dose-only effect; inactive means flat fitted curve, though single readings scatter.

Assay: qHTS for Inhibitors of human tyrosyl-DNA phosphodiesterase 1 (TDP1): qHTS in cells in absence of CPT; further: nearly all actives have a fitted effect of over 55% in size
Details: DT40 Tdp1-/- hTDP1 cells, no CPT, ATP luminescence, 48 h; activity change, negative = growth inhibition: at 46.2 µM (top of the series)
Outline: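 No-CPT arm: Tdp1-/-;hTDP1 DT40 cells (400/well) plus compounds, incubated ≥48 hr at 37 °C. Readout CellTiter-Glo luminescence.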
On the % scale 0 is the no-effect control and ±100 the full control effect; potency means the concentration at half of the fitted maximal effect.

SMILES | activity change, negative = growth inhibition [%] | Potency
COc1cc(NC(=O)CN2CCN(S(=O)(=O)c3ccc(Br)cc3)CC2)cc(OC)c1 | -12.3 | 
CCOc1ccc(NS(=O)(=O)c2ccc(OCC(=O)NCCCOC)cc2)cc1 | -13 | 
CC(C)/C=N/NC(=O)c1cc(Br)ccc1O | -12.7 | 
CCOC(=O)c1c(NC(=O)CSc2cn(CCNC(=O)c3cccc(C(F)(F)F)c3)c3ccccc23)sc2c1CCC2 | -3.22 | 
COc1ccc2oc(C(=O)OCC(=O)N(CC(C)C)c3c(N)n(Cc4ccccc4)c(=O)[nH]c3=O)c(C)c2c1 |  | 16.4 µM (active)
COc1ccc(OCC(=O)NN2Cc3ccccc3C2=N)cc1 | -4.78 | 
Cc1ccc(NC(=O)C2CC(c3ccc(F)cc3)=NO2)cc1 (stereo unspecified) | -8.36 | 
CC(=O)N1CCC2(CCCN(Cc3ccccc3)C2)CC1 | -18.3 | 
CC(=O)N1CCN(CC(=O)Nc2ccc(SC(F)F)cc2)CC1 | 2.7 | 
CC1(C)C/C(=C(/C#N)C(N)=O)CCO1 | -3.81 | 
CCOC(=O)C1(CCOC)CCN(Cc2cc3ccccc3s2)CC1 |  | 16.4 µM (active)
Cc1cccc(-n2c(=O)c3c(c4cc(C)ccc4n3C)n(CC(=O)Nc3ccccc3Cl)c2=O)c1 | -9.55 | 
O=C(CCN1C(=O)[C@@H]2Cc3ccccc3CN2C1=O)NCc1ccccc1 | 9.34 | 
Cc1ccc(C(=O)c2c(NC(=O)c3ccccc3)sc(C)c2C)cc1 |  | 23.1 µM (active)
OCCC1CN(Cc2ccccc2-c2ccco2)CCN1Cc1ccsc1 (stereo unspecified) | -34.4 | 
Cc1ccc(NC(=O)COc2ccc(/C=C3/NC(=O)NC3=O)cc2)cc1 | -8.92 | 
CCOc1ccccc1NC(=O)Nc1cc(OC)ccc1OC | 0.675 | 
O=S(=O)(NCc1ccccc1Cl)c1cnc[nH]1 | -0.134 | 
Cc1cccc(NC(=O)C(C)N2C(=O)C3C4CC(C(Br)C4Br)C3C2=O)c1 (stereo unspecified) | 1.71 | 
CC(=O)c1ccc(NC(=O)Cn2c(=O)oc3ccccc32)cc1 | -10.3 | 
COc1ccc(C)cc1-n1c(-c2ccc(C)cc2)cc2c1CC(C)(C)CC2=O |  | 8.2 µM (active)
Cc1nn(C(C)C(=O)N2CCOCC2)c(=O)c2nn(-c3ccccc3)c(C)c12 (stereo unspecified) | 10.9 | 
NC(=O)c1ccc(N2CCCC2)nc1 | -8.99 | 
CSc1ccccc1NC(=O)C(C)N1C(=O)c2ccccc2S1(=O)=O (stereo unspecified) | -7.02 | 
COc1ccc(C(=O)c2c(C)oc3cc([N+](=O)[O-])c(O)c([N+](=O)[O-])c23)cc1 | -19.1 | 
CN(C)S(=O)(=O)c1ccc(C(=O)NCCN=C2NS(=O)(=O)c3ccccc32)cc1 | 4.5 | 

SMILES | activity change, negative = growth inhibition [%] | Potency
CCCn1c(SCC(=O)Nc2ccc(C)c(S(=O)(=O)N3CCOCC3)c2)n[nH]c1=O | -12.2 | 
CCOC(=O)Cn1c(-c2cccnc2Cl)nc2ccccc21 | 0.732 | 
O=C(Nc1cccc(C(F)(F)F)c1)c1cnccn1 | 9.25 | 
Cc1cc(Br)ccc1NC(=O)Cn1cnc2sc(C)c(S(=O)(=O)N3CCN(C)CC3)c2c1=O | 1.29 | 
Cc1ccccc1OCCC(=O)Nc1c(C)n(C)n(-c2ccccc2)c1=O | 0.764 | 
Cc1ccc(S(=O)(=O)N(CCc2ccccc2)c2ccc3c(c2)C2CC3CCN2C(=O)OCc2ccccc2)cc1 (stereo unspecified) |  | 9.2 µM (active)
CCOc1ccc2nc(N3CCC(C(=O)Nc4cc(C)ccc4C)CC3)sc2c1 |  | 16.4 µM (active)
OC(COc1cccc(OCC(O)CN2CCCC2)c1)CN1CCCC1 (stereo unspecified) | 2.76 | 
CN1CCN(c2ccc(NC(=O)c3ccccc3)cc2)CC1 | 28.4 | 
CCn1cc(C(=O)N2CC(C)CC(C)C2)c(=O)c2cc(S(=O)(=O)N3CCCC3)ccc21 (stereo unspecified) | 13.2 | 
COc1ccc(CCNC(=O)CSc2nnc3ccc(-c4ccncc4)nn23)cc1 | 3.54 | 
CCSc1nc2c(c(=O)[nH]1)C(c1cccnc1)C(C(=O)OC(C)C)=C(C)N2 (stereo unspecified) | -29 | 
COc1ccc(/C=C(\C#N)C(=O)ONC2=NCCCCC2)cc1 |  | 20.6 µM (active)
COc1cc(OC)nc(N/N=C(\c2ccccc2)c2ccncc2)n1 | -24.4 | 
Cc1ccc(C(=O)NCCSc2c(C)[nH]c3ccccc23)cc1C |  | 25.9 µM (active)
Cc1ccc(C(=O)Nc2nnc(-c3ccncc3)s2)o1 | -6.33 | 
CCOC(=O)CCCNC(=O)COC(=O)c1cc(Br)c(Br)s1 | -23.2 | 
COc1cc(OC)c(/C=N/NC(=O)c2ccc([N+](=O)[O-])cc2)cc1Br | -16.1 | 
CCOC(=O)[C@]12CCC=C1N(Cc1ccccc1)C(=O)[C@H](CC(=O)N1CCCC1)C2 | -25.7 | 
FC(F)(F)C1CCCN(c2nsc3ccccc23)C1 (stereo unspecified) |  | 2.59 µM (active)
Cc1nn(-c2ccccc2)c2c1C(=O)NC(=O)C(C)(C)C2 | -19.3 | 
COC(=O)N1CCC2(CCCN(Cc3ccccc3OC)C2)CC1 | -0.23 | 
CC(C)C(=O)Nc1cccc(NC(=O)c2ccc([N+](=O)[O-])cc2Cl)c1 | -16.9 | 
O=C(CN1CCN(C2CCCCC2)CC1)Nc1ccccc1N1CCCCC1 |  | 22.4 µM (active)
O=C(C1CCCO1)N1CCN(C(=S)NC2CC2)CC1 (stereo unspecified) | 1.54 | 
